These results are taken from ChEMBL document CHEMBL2218924, “A broad activity screen in support of a chemogenomic map for kinase signalling research and drug discovery” (Biochem J, 2013).

Experiment [1] concerns the target T1, Ephrin type-A receptor 3 (Homo sapiens) (UniProt P29320).
T1 sequence (whole entry): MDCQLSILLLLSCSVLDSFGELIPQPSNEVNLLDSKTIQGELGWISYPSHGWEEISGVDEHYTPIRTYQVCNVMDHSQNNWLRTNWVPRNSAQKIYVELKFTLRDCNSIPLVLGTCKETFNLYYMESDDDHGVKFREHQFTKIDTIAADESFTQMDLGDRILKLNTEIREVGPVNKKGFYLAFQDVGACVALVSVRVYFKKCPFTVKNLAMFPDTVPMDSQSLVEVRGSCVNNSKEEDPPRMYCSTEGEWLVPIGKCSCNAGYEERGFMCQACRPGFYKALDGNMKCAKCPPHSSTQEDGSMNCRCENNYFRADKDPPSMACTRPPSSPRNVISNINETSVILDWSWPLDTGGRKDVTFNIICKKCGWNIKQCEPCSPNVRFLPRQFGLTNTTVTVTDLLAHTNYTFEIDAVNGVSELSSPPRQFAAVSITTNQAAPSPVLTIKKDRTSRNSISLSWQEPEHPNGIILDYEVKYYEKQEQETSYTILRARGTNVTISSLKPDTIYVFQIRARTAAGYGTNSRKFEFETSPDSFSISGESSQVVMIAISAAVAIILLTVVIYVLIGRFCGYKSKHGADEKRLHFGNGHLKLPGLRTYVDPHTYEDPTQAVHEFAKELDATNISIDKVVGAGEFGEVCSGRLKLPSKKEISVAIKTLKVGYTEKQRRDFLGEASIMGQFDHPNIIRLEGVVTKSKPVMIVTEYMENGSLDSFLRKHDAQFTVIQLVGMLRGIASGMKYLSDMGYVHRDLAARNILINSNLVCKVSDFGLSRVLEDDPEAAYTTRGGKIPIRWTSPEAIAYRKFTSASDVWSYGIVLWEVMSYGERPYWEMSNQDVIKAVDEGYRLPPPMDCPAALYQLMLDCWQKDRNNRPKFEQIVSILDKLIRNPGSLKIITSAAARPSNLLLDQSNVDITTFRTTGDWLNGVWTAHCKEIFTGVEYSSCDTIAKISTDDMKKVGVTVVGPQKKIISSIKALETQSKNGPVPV
The note with it: at 10 µM.

For experiment [2], the target named is Ephrin type-A receptor 4 (Homo sapiens) (UniProt P54764). The note with it: at 1 µM.
Chain of Ephrin type-A receptor 4 (Homo sapiens) (P54764 whole entry): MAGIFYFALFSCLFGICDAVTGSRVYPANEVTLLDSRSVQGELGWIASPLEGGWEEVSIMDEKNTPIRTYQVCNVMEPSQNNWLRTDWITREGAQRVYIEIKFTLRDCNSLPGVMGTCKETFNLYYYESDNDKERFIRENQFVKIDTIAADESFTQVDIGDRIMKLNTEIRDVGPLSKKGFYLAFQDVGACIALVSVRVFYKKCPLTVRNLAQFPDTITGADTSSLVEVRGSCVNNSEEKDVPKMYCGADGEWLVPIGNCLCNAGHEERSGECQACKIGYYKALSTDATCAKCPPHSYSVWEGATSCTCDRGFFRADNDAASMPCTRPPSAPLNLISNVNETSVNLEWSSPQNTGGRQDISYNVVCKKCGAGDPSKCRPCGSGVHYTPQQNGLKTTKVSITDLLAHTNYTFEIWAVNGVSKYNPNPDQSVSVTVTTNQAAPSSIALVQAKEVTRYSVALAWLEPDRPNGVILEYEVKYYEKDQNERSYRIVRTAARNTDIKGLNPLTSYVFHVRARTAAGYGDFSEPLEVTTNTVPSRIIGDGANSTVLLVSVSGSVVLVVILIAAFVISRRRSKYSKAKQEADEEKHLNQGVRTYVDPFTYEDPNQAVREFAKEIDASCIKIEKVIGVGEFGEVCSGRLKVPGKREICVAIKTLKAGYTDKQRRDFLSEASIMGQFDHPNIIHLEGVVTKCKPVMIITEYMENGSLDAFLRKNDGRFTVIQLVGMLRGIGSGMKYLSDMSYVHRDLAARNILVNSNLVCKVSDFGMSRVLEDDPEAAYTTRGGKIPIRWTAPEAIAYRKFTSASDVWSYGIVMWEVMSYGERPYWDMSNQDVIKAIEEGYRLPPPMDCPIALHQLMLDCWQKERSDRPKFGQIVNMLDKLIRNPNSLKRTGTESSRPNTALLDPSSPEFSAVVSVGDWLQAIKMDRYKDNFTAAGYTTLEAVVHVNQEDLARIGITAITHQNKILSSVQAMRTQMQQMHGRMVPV
For experiment [3] the target is unchanged. To be noted: at 10 µM.
The target in experiment [4] is Ephrin type-A receptor 5 (Homo sapiens) (UniProt P54756). The note with it: at 1 µM.
Chain of Ephrin type-A receptor 5 (Homo sapiens) (P54756 whole entry): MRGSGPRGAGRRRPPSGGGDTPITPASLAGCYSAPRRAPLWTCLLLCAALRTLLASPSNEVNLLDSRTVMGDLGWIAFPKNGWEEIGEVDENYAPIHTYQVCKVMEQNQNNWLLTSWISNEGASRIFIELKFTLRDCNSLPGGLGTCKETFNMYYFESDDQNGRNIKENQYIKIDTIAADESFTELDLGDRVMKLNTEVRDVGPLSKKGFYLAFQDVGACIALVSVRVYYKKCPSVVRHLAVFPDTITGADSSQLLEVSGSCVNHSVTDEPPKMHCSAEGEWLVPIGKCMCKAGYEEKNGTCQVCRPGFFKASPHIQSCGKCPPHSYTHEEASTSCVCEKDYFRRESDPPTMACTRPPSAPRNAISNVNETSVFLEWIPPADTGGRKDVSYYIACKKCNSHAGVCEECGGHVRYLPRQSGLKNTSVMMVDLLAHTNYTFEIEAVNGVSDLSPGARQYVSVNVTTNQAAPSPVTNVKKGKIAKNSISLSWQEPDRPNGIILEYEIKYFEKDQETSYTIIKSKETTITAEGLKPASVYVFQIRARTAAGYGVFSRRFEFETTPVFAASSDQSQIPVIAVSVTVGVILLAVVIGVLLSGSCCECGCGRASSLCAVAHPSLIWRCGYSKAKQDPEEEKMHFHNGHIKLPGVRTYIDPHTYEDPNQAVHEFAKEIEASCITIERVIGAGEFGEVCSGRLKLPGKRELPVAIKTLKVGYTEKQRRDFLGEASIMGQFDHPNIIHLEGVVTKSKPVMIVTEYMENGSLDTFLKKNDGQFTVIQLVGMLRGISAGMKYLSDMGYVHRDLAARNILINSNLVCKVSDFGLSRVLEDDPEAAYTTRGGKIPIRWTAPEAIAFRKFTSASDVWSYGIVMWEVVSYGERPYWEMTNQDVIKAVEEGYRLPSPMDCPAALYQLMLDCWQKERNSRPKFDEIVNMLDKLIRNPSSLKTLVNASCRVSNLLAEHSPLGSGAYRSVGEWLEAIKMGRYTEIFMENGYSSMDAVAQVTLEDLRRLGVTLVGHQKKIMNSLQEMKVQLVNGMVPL
Experiment [5] shares this target. The note with it: at 10 µM.
Experiment [6] has as its target Ephrin type-A receptor 7 (Homo sapiens) (UniProt Q15375). To be noted: at 1 µM.
Experiment [7] has the same target. To be noted: at 10 µM.
The target of experiment [8] is T2, Ephrin type-A receptor 8 (Homo sapiens) (UniProt P29322).
T2 sequence (whole entry): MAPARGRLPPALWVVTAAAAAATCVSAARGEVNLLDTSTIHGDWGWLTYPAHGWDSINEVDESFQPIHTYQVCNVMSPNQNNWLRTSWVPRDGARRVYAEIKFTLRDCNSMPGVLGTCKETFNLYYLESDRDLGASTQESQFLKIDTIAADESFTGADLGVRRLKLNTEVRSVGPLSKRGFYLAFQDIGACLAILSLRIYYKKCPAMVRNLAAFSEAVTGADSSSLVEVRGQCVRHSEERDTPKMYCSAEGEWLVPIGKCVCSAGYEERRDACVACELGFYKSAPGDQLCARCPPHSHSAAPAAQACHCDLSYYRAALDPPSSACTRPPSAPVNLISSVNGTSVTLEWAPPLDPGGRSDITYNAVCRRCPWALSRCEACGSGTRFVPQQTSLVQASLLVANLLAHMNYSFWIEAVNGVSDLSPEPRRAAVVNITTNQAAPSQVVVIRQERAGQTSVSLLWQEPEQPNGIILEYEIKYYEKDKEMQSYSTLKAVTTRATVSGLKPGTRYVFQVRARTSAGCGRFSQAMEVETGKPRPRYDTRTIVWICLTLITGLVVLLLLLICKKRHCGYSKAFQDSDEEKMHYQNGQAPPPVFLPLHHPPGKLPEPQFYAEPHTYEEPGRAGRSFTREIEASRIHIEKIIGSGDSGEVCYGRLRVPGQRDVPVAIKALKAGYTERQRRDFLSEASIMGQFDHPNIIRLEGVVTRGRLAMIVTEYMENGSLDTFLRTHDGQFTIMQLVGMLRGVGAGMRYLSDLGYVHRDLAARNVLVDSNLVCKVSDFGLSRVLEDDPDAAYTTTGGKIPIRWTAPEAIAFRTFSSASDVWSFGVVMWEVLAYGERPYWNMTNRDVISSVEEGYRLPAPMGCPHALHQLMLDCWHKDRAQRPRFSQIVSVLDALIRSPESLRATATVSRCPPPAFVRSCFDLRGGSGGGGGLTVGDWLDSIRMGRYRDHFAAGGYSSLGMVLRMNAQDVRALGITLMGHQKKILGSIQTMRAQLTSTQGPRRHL
The note with it: at 1 µM.

Experiment [9] deals with T2, Ephrin type-A receptor 8 (Homo sapiens). To be noted: at 10 µM.
The target in experiment [10] is T3, Ephrin type-B receptor 1 (Homo sapiens) (UniProt P54762).
T3 sequence (whole entry): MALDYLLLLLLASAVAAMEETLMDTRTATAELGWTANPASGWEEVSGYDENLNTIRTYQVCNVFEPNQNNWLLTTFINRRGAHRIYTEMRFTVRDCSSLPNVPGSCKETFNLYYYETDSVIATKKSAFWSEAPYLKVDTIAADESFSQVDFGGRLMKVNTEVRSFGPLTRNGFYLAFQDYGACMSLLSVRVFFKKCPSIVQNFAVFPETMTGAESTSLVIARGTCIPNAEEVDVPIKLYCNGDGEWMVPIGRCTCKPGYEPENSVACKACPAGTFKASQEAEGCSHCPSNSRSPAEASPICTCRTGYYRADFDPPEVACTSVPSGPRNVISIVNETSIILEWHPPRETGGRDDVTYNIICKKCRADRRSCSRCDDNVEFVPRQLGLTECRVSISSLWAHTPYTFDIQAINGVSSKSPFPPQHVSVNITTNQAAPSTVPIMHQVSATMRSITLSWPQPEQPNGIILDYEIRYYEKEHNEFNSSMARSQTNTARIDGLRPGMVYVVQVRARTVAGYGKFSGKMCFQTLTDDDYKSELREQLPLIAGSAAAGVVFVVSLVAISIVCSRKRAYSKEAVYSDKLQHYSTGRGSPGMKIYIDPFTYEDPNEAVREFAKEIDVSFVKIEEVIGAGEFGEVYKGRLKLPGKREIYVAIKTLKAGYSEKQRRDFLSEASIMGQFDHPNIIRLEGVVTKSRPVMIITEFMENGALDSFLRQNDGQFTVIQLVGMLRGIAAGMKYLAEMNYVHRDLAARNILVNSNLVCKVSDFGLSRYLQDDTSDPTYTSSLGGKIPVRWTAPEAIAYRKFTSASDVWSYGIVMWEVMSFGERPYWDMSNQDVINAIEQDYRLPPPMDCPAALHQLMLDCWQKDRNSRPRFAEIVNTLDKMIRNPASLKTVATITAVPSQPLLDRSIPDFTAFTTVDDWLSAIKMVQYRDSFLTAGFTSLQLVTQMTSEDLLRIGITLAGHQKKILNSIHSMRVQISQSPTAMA
To be noted: at 1 µM.

Chain of Ephrin type-A receptor 7 (Homo sapiens) (Q15375 28-998 limits assumed): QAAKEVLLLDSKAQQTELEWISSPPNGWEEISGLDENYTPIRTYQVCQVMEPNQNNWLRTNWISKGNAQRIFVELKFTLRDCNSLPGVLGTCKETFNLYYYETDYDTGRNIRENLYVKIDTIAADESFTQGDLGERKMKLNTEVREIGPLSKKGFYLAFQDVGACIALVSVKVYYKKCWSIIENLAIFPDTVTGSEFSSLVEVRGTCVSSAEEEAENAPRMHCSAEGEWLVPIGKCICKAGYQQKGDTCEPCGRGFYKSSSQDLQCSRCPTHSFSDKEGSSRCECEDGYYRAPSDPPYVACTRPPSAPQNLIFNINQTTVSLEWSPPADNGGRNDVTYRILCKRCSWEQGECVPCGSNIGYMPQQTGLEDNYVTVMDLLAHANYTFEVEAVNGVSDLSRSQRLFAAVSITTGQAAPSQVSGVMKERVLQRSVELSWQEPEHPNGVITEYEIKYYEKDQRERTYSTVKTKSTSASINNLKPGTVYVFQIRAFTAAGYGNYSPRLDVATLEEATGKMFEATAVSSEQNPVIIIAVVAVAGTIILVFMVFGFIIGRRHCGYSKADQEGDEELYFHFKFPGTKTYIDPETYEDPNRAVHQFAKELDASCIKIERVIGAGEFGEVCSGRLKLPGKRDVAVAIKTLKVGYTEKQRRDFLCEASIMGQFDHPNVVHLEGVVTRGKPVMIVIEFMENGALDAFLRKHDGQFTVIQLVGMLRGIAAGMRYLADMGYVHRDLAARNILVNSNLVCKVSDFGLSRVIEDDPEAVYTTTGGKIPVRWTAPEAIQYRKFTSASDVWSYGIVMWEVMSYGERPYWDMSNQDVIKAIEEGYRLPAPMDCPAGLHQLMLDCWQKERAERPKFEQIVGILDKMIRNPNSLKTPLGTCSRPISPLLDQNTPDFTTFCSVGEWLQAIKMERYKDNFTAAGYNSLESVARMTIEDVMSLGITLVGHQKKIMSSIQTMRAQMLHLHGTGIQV

A word on the residual activity: it is the signal under treatment as a percentage of the control signal. `Ic1cccc(CSc2nnc(-c3ccncc3)o2)c1`: the residual activity worked out at 83% in experiment [1]; 104% in experiment [2]; 103% in experiment [3]; 106% in experiment [4]; 99% in [5]; 88% in experiment [6]. Besides, the residual activity was found to be 81% in experiment [7], 89% in experiment [8], 87% in [9] and 95% in experiment [10].
